# Source: ChEMBL document CHEMBL3988442, “University of Dundee, Small-Polar-MMV Screening Library” (2021)
# For part of these data: Measured potencies and affinities stand elsewhere.
# Legend:
# Parameters in all cases: scale not given: direction of the effect not stated beside the values
# [1] = target: Protein translocase subunit SecA (Escherichia coli (strain K12)) (UniProt P10408); experiment: Assay to Identify E. coli SecA ATPase Inhibitors; type: functional; conditions: 30 µM
# [2] = target: T1, Ubiquitin-activating enzyme e1, putative (Leishmania donovani (strain BPK282A1)) (UniProt E9BSI1); experiment: Leishmania donovani Ubiquitin Activating Enzyme (LdE1); type: functional; conditions: 30 µM
# T1 sequence (whole entry): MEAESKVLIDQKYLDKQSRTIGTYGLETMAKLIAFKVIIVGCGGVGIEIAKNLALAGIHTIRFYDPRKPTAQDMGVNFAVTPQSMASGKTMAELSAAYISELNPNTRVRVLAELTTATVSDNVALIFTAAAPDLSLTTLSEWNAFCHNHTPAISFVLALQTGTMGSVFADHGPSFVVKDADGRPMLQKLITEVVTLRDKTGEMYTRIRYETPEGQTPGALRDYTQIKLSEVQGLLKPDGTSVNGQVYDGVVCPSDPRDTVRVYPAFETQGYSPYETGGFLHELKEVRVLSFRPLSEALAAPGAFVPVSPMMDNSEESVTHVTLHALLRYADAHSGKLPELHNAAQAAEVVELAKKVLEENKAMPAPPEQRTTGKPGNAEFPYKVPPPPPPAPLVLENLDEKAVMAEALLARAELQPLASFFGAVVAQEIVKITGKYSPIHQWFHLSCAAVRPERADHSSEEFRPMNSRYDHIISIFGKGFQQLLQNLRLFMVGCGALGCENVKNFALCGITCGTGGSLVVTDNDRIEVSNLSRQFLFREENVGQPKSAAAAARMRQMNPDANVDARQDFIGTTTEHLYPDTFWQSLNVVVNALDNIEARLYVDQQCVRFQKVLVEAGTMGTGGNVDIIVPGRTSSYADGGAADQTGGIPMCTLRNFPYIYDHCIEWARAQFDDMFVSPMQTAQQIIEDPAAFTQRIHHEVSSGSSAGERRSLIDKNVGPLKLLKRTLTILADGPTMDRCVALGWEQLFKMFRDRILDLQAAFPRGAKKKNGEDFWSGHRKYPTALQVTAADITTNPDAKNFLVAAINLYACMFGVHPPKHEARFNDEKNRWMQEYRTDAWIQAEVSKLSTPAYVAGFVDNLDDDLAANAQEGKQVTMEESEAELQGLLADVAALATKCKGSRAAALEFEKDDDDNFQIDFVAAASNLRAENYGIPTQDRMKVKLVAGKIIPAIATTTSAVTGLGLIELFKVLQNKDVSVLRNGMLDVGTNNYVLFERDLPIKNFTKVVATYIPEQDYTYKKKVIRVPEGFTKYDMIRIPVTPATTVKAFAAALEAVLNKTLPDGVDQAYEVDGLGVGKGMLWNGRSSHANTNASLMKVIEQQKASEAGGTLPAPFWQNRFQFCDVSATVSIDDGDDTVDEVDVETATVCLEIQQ
# [3] = target: AMP-activated protein kinase, AMPK (Homo sapiens) (UniProt P54646+O43741+P54619+Q9UGJ0+Q9Y478+Q13131+Q9UGI9); experiment: AMP-dependent Kinase enzyme assay. An in vitro enzyme assay that detects ADP turnover that is directly proportional to AMPK activity. This uses naive AMPK that is activated during the assay with MK-8722; type: functional; conditions: 30 µM
# [4] = target: Sialic acid-binding Ig-like lectin 9 (Homo sapiens) (UniProt Q9Y336); experiment: Hs-Siglec9 ALPHAscreen SOP 20170721; conditions: 10 µM
# Sialic acid-binding Ig-like lectin 9 (Homo sapiens), sequence (Q9Y336 whole entry): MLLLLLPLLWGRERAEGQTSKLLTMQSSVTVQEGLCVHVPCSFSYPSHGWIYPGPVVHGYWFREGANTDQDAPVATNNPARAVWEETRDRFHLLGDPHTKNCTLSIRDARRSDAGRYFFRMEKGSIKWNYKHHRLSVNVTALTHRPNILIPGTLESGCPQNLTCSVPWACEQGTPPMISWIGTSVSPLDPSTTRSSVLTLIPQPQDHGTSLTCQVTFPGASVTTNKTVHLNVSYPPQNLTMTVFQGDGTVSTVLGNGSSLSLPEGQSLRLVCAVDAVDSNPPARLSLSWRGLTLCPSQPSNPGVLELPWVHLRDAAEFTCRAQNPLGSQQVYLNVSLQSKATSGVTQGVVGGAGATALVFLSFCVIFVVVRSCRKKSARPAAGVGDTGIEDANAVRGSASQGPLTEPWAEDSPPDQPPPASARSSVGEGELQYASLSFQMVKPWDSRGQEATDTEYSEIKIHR
# [5] = system: Trypanosoma cruzi; experiment: Trypanosoma cruzi phosphomannomutase and mannose-1-phosphate guanylyltransferase assay; type: functional; conditions: 10 µM
# [6] = target: T2, Arginase-2, mitochondrial (Homo sapiens) (UniProt P78540); experiment: in vitro enzyme assay to detect the production of urea directly proportional to the activity of Arginase II; type: functional; conditions: 33.3 µM; also: in the data most compounds retested in dose-response had high values
# T2 sequence (whole entry): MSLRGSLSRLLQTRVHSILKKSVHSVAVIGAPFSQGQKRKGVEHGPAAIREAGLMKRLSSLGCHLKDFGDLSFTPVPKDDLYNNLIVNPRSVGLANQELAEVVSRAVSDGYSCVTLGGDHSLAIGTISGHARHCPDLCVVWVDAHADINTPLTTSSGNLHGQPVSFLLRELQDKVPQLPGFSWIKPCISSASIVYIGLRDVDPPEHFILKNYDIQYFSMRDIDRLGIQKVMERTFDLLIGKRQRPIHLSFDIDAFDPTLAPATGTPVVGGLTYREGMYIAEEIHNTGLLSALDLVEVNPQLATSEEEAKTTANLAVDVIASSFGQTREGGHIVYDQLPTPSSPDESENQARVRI
# [7] = target: T3, Proteasome subunit beta (Trypanosoma cruzi) (UniProt O96673); experiment: Trypanosoma cruzi proteasome chymotrypsin-like activity (TcProtChymo) assay.; also: in the data most compounds retested in dose-response had high values; type: functional; conditions: 9.37 µM
# T3 sequence (whole entry): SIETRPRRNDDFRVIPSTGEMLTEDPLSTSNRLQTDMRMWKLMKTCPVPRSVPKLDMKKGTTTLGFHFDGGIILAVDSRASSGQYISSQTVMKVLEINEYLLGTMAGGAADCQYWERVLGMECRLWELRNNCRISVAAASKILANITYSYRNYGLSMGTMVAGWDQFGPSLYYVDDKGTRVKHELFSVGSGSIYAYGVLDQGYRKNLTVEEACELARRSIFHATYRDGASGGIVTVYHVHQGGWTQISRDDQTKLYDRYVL
# [8] = species on record: Homo sapiens; experiment: To identify inhibition of the IFN signalling (Jak-Stat) pathway via expression of an eGFP reporter gene under the control of an IFN-stimulated response element (ISRE) containing MxA promoter.; type: functional; conditions: 30 µM
# [9] = target: T4, Tyrosyl-tRNA synthetase, putative (Trypanosoma cruzi (strain CL Brener)) (UniProt Q4DSP6); experiment: Trypanosoma cruzi tyrosyl tRNA synthetase (TcYRS) _High Tyrosine SOP; type: functional; conditions: 30 µM; also: in the data most compounds retested in dose-response had high values
# T4 sequence (whole entry): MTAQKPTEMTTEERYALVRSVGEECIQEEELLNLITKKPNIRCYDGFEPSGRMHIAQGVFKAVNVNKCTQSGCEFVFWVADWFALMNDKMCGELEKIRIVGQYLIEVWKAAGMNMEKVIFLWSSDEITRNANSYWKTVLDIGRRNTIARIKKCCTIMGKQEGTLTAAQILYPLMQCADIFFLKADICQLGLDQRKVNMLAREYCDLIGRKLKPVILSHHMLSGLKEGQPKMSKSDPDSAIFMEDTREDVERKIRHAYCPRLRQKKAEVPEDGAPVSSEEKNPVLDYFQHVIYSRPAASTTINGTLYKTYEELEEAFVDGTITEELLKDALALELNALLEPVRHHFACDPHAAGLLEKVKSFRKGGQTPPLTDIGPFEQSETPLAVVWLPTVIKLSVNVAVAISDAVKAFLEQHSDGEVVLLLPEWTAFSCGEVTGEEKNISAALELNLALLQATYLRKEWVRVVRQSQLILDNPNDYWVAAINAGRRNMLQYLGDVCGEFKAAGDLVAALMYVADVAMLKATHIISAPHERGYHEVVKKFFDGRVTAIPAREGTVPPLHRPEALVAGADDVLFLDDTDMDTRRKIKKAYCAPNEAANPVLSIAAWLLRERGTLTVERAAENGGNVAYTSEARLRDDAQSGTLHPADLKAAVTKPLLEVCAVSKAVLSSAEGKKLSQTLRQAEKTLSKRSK
# [10] = target: T4, Tyrosyl-tRNA synthetase, putative (Trypanosoma cruzi (strain CL Brener)); experiment: Trypanosoma cruzi tyrosyl tRNA synthetase (TcYRS) SOP; type: functional; conditions: 30 µM
# [11] = target: Chromo domain-containing protein 1 (Saccharomyces cerevisiae (strain ATCC 204508 / S288c) (Baker's yeast)) (UniProt P32657); experiment: ScCHD-1 Enzyme Inhibition Assay; type: functional; conditions: 30 µM; also: in the data most compounds retested in dose-response had high values
# Chromo domain-containing protein 1 (Saccharomyces cerevisiae (strain ATCC 204508 / S288c) (Baker's yeast)), sequence (P32657 whole entry, the tested form may be a part): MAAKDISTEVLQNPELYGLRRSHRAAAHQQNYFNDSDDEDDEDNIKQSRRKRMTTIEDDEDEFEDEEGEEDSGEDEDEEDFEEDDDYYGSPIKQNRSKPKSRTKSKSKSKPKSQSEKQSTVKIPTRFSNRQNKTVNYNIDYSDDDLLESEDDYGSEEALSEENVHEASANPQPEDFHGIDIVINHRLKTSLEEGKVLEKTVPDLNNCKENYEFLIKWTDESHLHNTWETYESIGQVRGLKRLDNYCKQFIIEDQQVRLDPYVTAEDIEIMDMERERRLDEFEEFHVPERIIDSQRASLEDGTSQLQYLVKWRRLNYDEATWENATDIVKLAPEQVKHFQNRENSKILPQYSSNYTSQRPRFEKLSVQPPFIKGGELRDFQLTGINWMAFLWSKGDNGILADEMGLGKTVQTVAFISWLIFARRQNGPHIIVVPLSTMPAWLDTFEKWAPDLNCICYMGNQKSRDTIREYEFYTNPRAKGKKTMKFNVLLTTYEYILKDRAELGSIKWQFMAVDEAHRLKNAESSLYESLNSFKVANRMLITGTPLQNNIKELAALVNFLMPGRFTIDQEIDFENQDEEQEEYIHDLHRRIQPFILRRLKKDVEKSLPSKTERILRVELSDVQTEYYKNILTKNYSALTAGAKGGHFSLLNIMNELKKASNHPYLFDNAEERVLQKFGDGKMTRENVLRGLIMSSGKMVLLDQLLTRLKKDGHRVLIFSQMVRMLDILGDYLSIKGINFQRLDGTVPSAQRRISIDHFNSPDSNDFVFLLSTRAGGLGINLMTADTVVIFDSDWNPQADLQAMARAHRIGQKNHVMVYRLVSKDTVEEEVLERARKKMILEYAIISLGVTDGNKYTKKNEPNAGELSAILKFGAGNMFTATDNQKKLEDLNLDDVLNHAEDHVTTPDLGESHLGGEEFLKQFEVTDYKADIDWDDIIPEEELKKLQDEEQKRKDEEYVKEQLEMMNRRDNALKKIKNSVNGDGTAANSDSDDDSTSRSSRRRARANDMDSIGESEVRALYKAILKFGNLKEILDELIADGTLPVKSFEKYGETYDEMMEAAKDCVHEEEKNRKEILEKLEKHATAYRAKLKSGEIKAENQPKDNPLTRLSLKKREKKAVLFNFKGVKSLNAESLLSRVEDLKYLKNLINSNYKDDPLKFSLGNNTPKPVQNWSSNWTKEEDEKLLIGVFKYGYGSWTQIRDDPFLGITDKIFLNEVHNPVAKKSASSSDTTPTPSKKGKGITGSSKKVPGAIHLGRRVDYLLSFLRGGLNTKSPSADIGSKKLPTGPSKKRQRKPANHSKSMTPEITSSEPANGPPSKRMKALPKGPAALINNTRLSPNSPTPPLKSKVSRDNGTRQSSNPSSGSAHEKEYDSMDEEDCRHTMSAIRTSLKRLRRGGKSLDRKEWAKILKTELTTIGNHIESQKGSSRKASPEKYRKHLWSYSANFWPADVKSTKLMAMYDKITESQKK
# Protein translocase subunit SecA (Escherichia coli (strain K12)), sequence (P10408 whole entry): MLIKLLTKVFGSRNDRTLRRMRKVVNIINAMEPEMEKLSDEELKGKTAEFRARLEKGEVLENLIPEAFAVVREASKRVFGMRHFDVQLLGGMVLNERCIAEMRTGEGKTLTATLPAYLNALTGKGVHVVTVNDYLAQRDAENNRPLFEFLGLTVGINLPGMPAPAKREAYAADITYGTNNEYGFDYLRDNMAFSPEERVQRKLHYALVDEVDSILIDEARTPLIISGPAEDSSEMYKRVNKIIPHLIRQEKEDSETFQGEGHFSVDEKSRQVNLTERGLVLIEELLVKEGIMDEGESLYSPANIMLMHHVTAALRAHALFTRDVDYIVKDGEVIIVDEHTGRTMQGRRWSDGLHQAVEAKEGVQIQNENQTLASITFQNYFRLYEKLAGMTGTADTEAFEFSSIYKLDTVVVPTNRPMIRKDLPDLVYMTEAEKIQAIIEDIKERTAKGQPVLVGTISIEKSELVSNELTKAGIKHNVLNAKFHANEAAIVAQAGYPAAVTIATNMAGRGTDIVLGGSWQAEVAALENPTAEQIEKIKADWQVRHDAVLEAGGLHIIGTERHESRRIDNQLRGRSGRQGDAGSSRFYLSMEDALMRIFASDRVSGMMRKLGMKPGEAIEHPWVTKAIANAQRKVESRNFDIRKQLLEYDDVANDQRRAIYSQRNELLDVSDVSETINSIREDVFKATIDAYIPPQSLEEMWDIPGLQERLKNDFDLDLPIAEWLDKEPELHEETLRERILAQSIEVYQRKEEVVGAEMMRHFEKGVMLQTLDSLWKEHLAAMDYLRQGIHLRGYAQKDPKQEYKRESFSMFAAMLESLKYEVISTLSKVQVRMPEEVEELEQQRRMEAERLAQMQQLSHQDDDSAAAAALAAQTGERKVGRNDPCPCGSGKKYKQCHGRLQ
SMILES,Percent Effect [1] [%],Percent Effect [2] [%],Percent Effect [3] [%],Percent Effect [4] [%],Percent Effect [5] [%],Percent Effect [6] [%],Percent Effect [7] [%],Percent Effect [8] [%],Percent Effect [9] [%],Percent Effect [10] [%],Percent Effect [11] [%]
CC(C)CNC(=O)c1c(-n2cnnn2)sc2c1CCC2,-4.85,13.2,3.3,0.76,0.0974,0,10.4,-15.7,2.13,15.6,-4.29
Cc1cc(C)n(-c2cncc(NCCNC(=O)CC3CCCC3)n2)n1,-5.92,5.41,16.2,27.9,0.489,1.24,8.67,-10.2,1.07,8.64,-4.7
Cc1cc(NC(=O)CN2CCOC(Cn3cccn3)C2)n(C)n1 (stereo unspecified),-5.44,0,5.74,-1.25,1.27,-1.05,-1.86,15.9,2.86,9.41,-16.3
CCn1cc(CN(C)S(=O)(=O)c2cc(Cl)ccc2Cl)cn1,-0.942,14.7,-0.125,-2.27,-6.09,-8.98,15.9,2.3,0,7.69,-9.05
Cc1cnn(C2CCCN(C(=O)c3ccnc(-n4ccnc4)c3)C2)c1 (stereo unspecified),-2.31,8.86,2.83,0.259,-0.513,3.66,8.23,0.141,4.17,17.7,-27.2
Cc1cc(C2CCCN(CCCS(=O)(=O)c3ccccc3)C2)n[nH]1 (stereo unspecified),-0.801,15.2,-4.79,-8.5,-3.87,6.46,4.34,18.4,4.43,11.4,-5.44
O=C(Nc1cnccn1)[C@@H]1COC[C@H]2CN(C3CCCC3)C[C@H]21,-8.34,13.5,-5.42,16.7,3.91,3.33,3.97,-6.67,6.93,11,-4.69
COc1cc(CN(C)C(=O)Cc2c(C)nn(C)c2C)ccc1OC(F)F,3.46,-9.72,-6.03,-7.7,-5.15,3.09,20.2,55.5,5.26,10.3,0.343
Cc1occc1C(=O)N1CCC2(CC1)CC(c1cccnc1)C(=O)N2C (stereo unspecified),-1.69,10.7,-2.33,5.45,-1.74,-19.9,5.64,-9.07,2.08,12.5,-5.44
CN(C)[C@@H]1CCN(C(=O)NC2CCCC2)[C@H]1Cc1cnn(C)c1,-4.9,2.67,-90.2,5.44,-0.197,2.1,7.84,-0.845,1.06,-3.85,1.31
CCc1n[nH]c(C2CN(C(=O)c3ccsc3)CCO2)n1 (stereo unspecified),-3.58,0,6.15,8.54,-0.686,4.84,6.39,4.84,-2.86,-2.35,-13.8
CC(C)CCN1CCN(Cc2nc(C3CC3)no2)CC1,-7.83,-2.7,1.67,-0.524,1.17,-0.417,9.38,2.9,2.97,-3.66,-0.984
Cc1cccc(C(=O)NC(CN2CCCC2=O)c2ccccc2)n1 (stereo unspecified),-2.94,13.2,-3.02,7.02,5.83,6.13,8.35,-4.47,5.39,21.9,-10.3
COc1cccc(CN(C)Cc2cccc(C#N)c2)c1OC,-2.4,10.8,-3.58,5.68,5.08,23.3,8.88,7.86,1.98,-1.22,-6.76
Cn1cc(C(=O)NC2CCN(C(=O)NCC3CCSCC3)CC2)cn1,-7.28,6.33,11.5,2.29,-2.15,2.37,8.75,24.4,11.5,15.2,1.7
Cc1nc(C2CCCN2C(=O)c2cnns2)no1 (stereo unspecified),-3.1,13.2,3.2,4.23,-0.564,9.96,12.9,3.69,5.39,17.1,-6.62
Cn1nc(C#N)c2c1CN(C(=O)c1cccnc1)CCC2,-4.61,2.6,-0.491,-7,-2.66,-1.94,3.13,6.32,-2.12,-6.41,-0.821
CCN(Cc1nc2c(cnn2C)c(=O)[nH]1)Cc1cccs1,-4.13,15.6,-1.29,-13.1,4.6,-10.3,15.3,-0.846,7.62,25.9,-21.1
CCCN1CC(C(=O)Nc2ccccn2)CC1=O (stereo unspecified),0.0255,0,-0.466,5.93,4.83,12.4,9.31,15.4,2.65,7.32,-4.7
Cn1cc(CN2CCOC3(CCCN(C(=O)c4ccco4)C3)C2)cn1 (stereo unspecified),-4.16,13,-1.39,4.5,8.95,-8.28,5.49,1.45,3.23,8.64,-6.46
O=C(c1ccccn1)N1Cc2nccn2CC(COc2cccnc2)C1 (stereo unspecified),0.812,13.3,0.132,2.56,-0.193,-54.7,4.96,20.5,4.17,15,-4.96
